Assay results: the supplement of paper PMC4840960
± gives the standard deviation of the averaged measurements.

Test system: E18 rat cortical neuron-glia co-culture
Assay: fiber score / MBP score (myelination specific beyond OL differentiation) (ratio); higher = more myelination-specific MBP alignment
Details: 5 µM; treatment time: 8 days (DIV5-DIV13)
In short: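 Papain-dissociated primary E18 rat cortical co-cultures, plated at 20,000 cells/well on poly-d-lysine/laminin 96-well plates, were exposed to library compounds at 1 or 5 µM in myelination medium between DIV5 and DIV13. Following fixation in 4 % paraformaldehyde, cultures were stained for MBP, Olig2 and DAPI, and four 10X fields per well were analysed in duplicate wells. Values are the ratio of fiber score (continuous MBP fiber length per Olig2+ nucleus) to MBP score (thresholded MBP area × intensity per Olig2+ nucleus).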

SMILES | fiber score / MBP score
COc1ccccc1N1CCN(CCCNc2cc(=O)n(C)c(=O)n2C)CC1 [Urapidil] | 0.799
O=C(O)COCCN1CCN(C(c2ccccc2)c2ccc(Cl)cc2)CC1 (stereo not drawn) [Virlix] | 0.681
CC(C(=O)O)c1cccc(C(=O)c2ccccc2)c1 (stereo not drawn) [Ketoprofen] | 0.972
C[C@H](CS)C(=O)N1CCC[C@H]1C(=O)O [Captopril] | 0.704
CC(=O)/N=c1/sc(S(N)(=O)=O)nn1C [Methazolamide] | 0.672
NC(N)=Nc1nc(CSCC/C(N)=N/S(N)(=O)=O)cs1 [Famotidine] | 0.752
Cc1cccc(C)c1NC(=O)C1CCCCN1C (stereo not drawn) [Mepivacaine] | 0.864
CN(Cc1cnc2nc(N)nc(N)c2n1)c1ccc(C(=O)N[C@@H](CCC(=O)O)C(=O)O)cc1 [Methotrexate] | 1.53
Cc1onc(-c2ccccc2)c1-c1ccc(S(N)(=O)=O)cc1 [Valdecoxib] | 0.733
C[C@H]1O[C@@H](O[C@H]2[C@@H](O)C[C@H](O[C@H]3[C@@H](O)C[C@H](O[C@H]4CC[C@@]5(C)[C@H](CC[C@@H]6[C@@H]5C[C@@H](O)[C@]5(C)[C@@H](C7=CC(=O)OC7)CC[C@]65O)C4)O[C@@H]3C)O[C@@H]2C)C[C@H](O)[C@@H]1O [Digoxin] | 1.46
C/C(=C\C(=O)OCCCCCCCCC(=O)O)C[C@@H]1OC[C@H](C[C@@H]2O[C@H]2[C@@H](C)[C@H](C)O)[C@@H](O)[C@H]1O [Mupirocin] | 0.41
COc1ccccc1OCC(O)CN1CCN(CC(=O)Nc2c(C)cccc2C)CC1 (stereo not drawn) [Ranolazine] | 0.697
CN(C)CCOC(c1ccccc1)c1ccccc1 [Diphenhydramine] | 0.525
Cc1c(O)c(=O)ccn1C [Deferiprone] | 0.731
CN1CCCCC1CCN1c2ccccc2Sc2ccc([S+](C)[O-])cc21 (stereo not drawn) [Mesoridazine] | 0.747
Cc1onc(-c2ccccc2)c1C(=O)N[C@@H]1C(=O)N2[C@@H]1SC(C)(C)[C@@H]2C(=O)O [Oxacillin] | 0.897
COc1ccc(CCN(C)CCCC(C#N)(c2ccc(OC)c(OC)c2)C(C)C)cc1OC (stereo not drawn) [Verapamil] | 0.533
COc1ccccc1OCC(O)COC(N)=O (stereo not drawn) [Methocarbamol] | 0.985
c1ccc(-c2ccc(C(c3ccccc3)n3ccnc3)cc2)cc1 (stereo not drawn) [Bifonazole] | 1.22

SMILES | fiber score / MBP score
Cc1nc(=O)c2cc(CN(C)c3ccc(C(=O)N[C@@H](CCC(=O)O)C(=O)O)s3)ccc2[nH]1 [Raltitrexed] | 1.67
CCCNC(=O)NS(=O)(=O)c1ccc(Cl)cc1 [Chlorpropamide] | 1.05
Cc1occc(=O)c1O [Maltol] | 0.672
COc1ccc(CC(C)NCC(O)c2ccc(O)c(NC=O)c2)cc1 (stereo not drawn) [Formoterol] | 0.726
CCC(=O)O[C@@H]1CC(=O)O[C@H](C)C/C=C/C=C/[C@H](O)[C@H](C)C[C@H](CC=O)[C@H](O[C@@H]2O[C@H](C)[C@@H](O[C@H]3C[C@@](C)(O)[C@@H](OC(=O)CC)[C@H](C)O3)[C@H](N(C)C)[C@H]2O)[C@H]1OC [Midecamycin] | 1.13
CCc1ccc(CCOc2ccc(CC3SC(=O)NC3=O)cc2)nc1 (stereo not drawn) [Pioglitazone] | 0.501
CCOC(=O)[C@H](CCc1ccccc1)N[C@@H](C)C(=O)N1[C@H](C(=O)O)C[C@@H]2CCC[C@@H]21 [Ramipril] | 0.628 ± 0.47
CO[C@H]1/C=C/O[C@@]2(C)Oc3c(C)c(O)c4c(c3C2=O)C2=NC3(CCN(CC(C)C)CC3)NC2=C(NC(=O)/C(C)=C\C=C\[C@H](C)[C@H](O)[C@@H](C)[C@@H](O)[C@@H](C)[C@H](OC(C)=O)[C@@H]1C)C4=O [Rifabutin] | 0.734 ± 0.12
CC(Cc1ccccc1)(NC(=O)CN)c1ccccc1 (stereo not drawn) [Remacemide] | 0.749
CNCCCC12CCC(c3ccccc31)c1ccccc12 [Maprotiline] | 0.581
CC1COc2c(N3CCN(C)CC3)c(F)cc3c(=O)c(C(=O)O)cn1c23 (stereo not drawn) [Ofloxacin] | 0.784 ± 0.19
CC(C)OC(=O)CCC/C=C\C[C@@H]1[C@@H](CC[C@@H](O)CCc2ccccc2)[C@H](O)C[C@@H]1O [Latanoprost] | 0.853
NS(=O)(=O)Cc1noc2ccccc12 [Zonisamide] | 0.799
CC(C(=O)O)c1ccc(CC2CCCC2=O)cc1 (stereo not drawn) [loxoprofen] | 0.875
C=CC1=C(C(=O)O)N2C(=O)[C@@H](NC(=O)/C(=N\OCC(=O)O)c3csc(N)n3)[C@H]2SC1 [Cefixime] | 1.4
COc1ccc2cc([C@H](C)C(=O)O)ccc2c1 [Naproxen] | 0.859
CN(C)c1ccc(O)c2c1C[C@H]1C[C@H]3[C@H](N(C)C)C(O)=C(C(N)=O)C(=O)[C@@]3(O)C(O)=C1C2=O [Minocycline] | 0.583
CC(C)(S)[C@@H](N)C(=O)O [Penicillamine] | 0.926
CN1CCN(CCCN2c3ccccc3Sc3ccc(Cl)cc32)CC1 [Prochlorperazine] | 1.56
